# Publication PMC5540273 (PLoS ONE, 2017)
# Legend:
# Conditions in all cases: concentration: 1 μM, replicates: in singlicate; n = 1
# PIKFYVE = system: PIKFYVE
# PIM1 = system: PIM1
# PIM2 = system: PIM2
# PIM3 = system: PIM3
# PIP5K1A = system: PIP5K1A
# PIP5K1C = system: PIP5K1C
# PIP5K2B = system: PIP5K2B
# PIP5K2C = system: T1, PIP5K2C
# T1 construct: gene PIP4K2C
# PKAC-alpha = system: T2, PKAC-alpha
# T2 construct: gene PRKACA
# PKAC-beta = system: T3, PKAC-beta
# T3 construct: gene PRKACB
# 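Note: KINOMEscan kinase panel screen.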
SMILES,%Inh (PIKFYVE) [%],%Inh (PIM1) [%],%Inh (PIM2) [%],%Inh (PIM3) [%],%Inh (PIP5K1A) [%],%Inh (PIP5K1C) [%],%Inh (PIP5K2B) [%],%Inh (PIP5K2C) [%],%Inh (PKAC-alpha) [%],%Inh (PKAC-beta) [%]
CC(C)Oc1ccc2c(-c3ccnc(Nc4ccc(N5CCN(C)CC5)cc4)n3)cnn2n1 [GW696155],92.8,37,0,42,14,47,73,87,3,0
COc1ccc(Nc2nccc(N3CCC(NC(=O)Nc4cc(C)ccc4C)C3)n2)cc1 (centres unmarked) [GSK1379741],0,0,0,0,1,25,10,9,0,0
NS(=O)(=O)c1cccc(-c2ccc3nccc(-c4cccc(S(N)(=O)=O)c4)c3c2)c1 [GW867253],21,3,0,9,21,0,0,41,0,0
COC(=O)Nc1nc2cc(Oc3ccc(NC(=O)Nc4cc(F)ccc4F)cc3)ccc2[nH]1.Cl [GW701424],31,13,0,2,41,9,14,40,0,0
Nc1nc(-c2ccc3c(N)n[nH]c3c2)cc(N2CCCC2)n1 [GSK2227430],0,20,0,0,0,26,0,0,0,0
